Data reported in PubChem BioAssay (NCI).
This is part of a sample that, as a whole, favours compounds with a hit. Of some 83,000 tested, about 20% had one in any assay.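 Plates (96-well) were seeded with cells, treated with compound at one concentration, and incubated for 48 hours before percent growth was determined.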 Values without a mark were called inactive. Active and inactive are the calls of the source. The calls were made as follows: active = growth percent below 10; inactive = the rest.

Experiments:
Test in all cases: NCI-60 one-dose screen, 48 h (100 = growth as untreated, 0 = no growth, -100 = all killed)
Conditions in all cases: 10 µM unless noted
HCT-15 colon = tested on: HCT-15 colon
HT29 colon = tested on: HT29 colon
SNB-75 CNS = tested on: SNB-75 CNS
SNB-19 CNS = tested on: SNB-19 CNS
U251 CNS = tested on: U251 CNS
PC-3 prostate = tested on: PC-3 prostate
SK-MEL-5 melanoma = tested on: SK-MEL-5 melanoma
UACC-62 melanoma = tested on: UACC-62 melanoma
SK-MEL-28 melanoma = tested on: SK-MEL-28 melanoma
SK-MEL-2 melanoma = tested on: SK-MEL-2 melanoma
SN12C renal = tested on: SN12C renal
UO-31 renal = tested on: UO-31 renal
TK-10 renal = tested on: TK-10 renal
ACHN renal = tested on: ACHN renal
CAKI-1 renal = tested on: CAKI-1 renal
CCRF-CEM leukemia = tested on: CCRF-CEM leukemia
MOLT-4 leukemia = tested on: MOLT-4 leukemia
EKVX NSCLC = tested on: EKVX NSCLC
A498 renal = tested on: A498 renal
LOX IMVI melanoma = tested on: LOX IMVI melanoma

Row | SMILES | growth (HCT-15 colon) | growth (HT29 colon) | growth (SNB-75 CNS) | growth (SNB-19 CNS) [%] | growth (U251 CNS) | growth (PC-3 prostate) | growth (SK-MEL-5 melanoma) | growth (UACC-62 melanoma) | growth (SK-MEL-28 melanoma) | growth (SK-MEL-2 melanoma) | growth (SN12C renal) | growth (UO-31 renal) | growth (TK-10 renal) | growth (ACHN renal) | growth (CAKI-1 renal) | growth (CCRF-CEM leukemia) | growth (MOLT-4 leukemia) | growth (EKVX NSCLC) [%] | growth (A498 renal) | growth (LOX IMVI melanoma)
1 | O=C(Nc1ccc(Br)c(Cl)c1)c1cc(F)ccc1O | 7.56% (active) | 0.733% (active) | 8.82% (active) | 19.4 | 12.3% | 5.07% (active) | -90.3% (active) | -3.96% (active) | -7.64% (active) | -32.6% (active) | 5.56% (active) | -1.56% (active) | 21.3% | 0.577% (active) | -48.8% (active) | 6.75% (active) | -23% (active) |  |  | 
2 | O=P([O-])(O)OP(=O)([O-])O.[NH-][C@H]1CCCC[C@@H]1[NH-].[OH-].[OH-].[Pt+4] | 102% | 110% | 86.6% | 107 | 91.1% | 99.5% | 106% | 103% | 118% | 117% | 105% | 96.6% | 102% | 86.3% | 94.8% | 98.4% | 87.8% | 100 | 81.7% | 
3 | O=C1OC(c2ccccc2)=N/C1=C\c1ccc([N+](=O)[O-])cc1 | 104% | 98.8% | 84.8% | 107 | 102% | 94.4% | 99.2% | 95.5% | 102% | 105% | 100% | 91.7% | 97.4% | 102% | 91.5% | 114% | 102% | 99.9 | 87.4% | 
4 | COc1ccc(C2CC(=O)Nc3c2c(C)nn3-c2nc3ccccc3[nH]2)cc1OC (stereo not given) | 85.9% | 95.3% | 50.9% | 84.9 | 84.4% | 75.4% | 71.2% | 68.8% | 88.1% | 77.8% | 89.9% | 52.4% |  | 85.2% | 72.8% | 5.82% (active) | -31.5% (active) |  | 3.48% (active) | 44.2%
5 | Cc1c(C(=O)NCc2ccccc2)[n+](=O)c2cc(F)ccc2n1[O-] | 111% | 94.4% | 76.7% | 108 | 102% | 81.9% | 86.7% |  | 91.3% | 40.8% | 103% | 39.4% | 138% | 102% | 79.7% | 52.5% | 130% | 114 | 101% | 97.4%
6 | COc1cc(C(=O)CCCl)ccc1O | 95.2% | 112% | 85.8% | 101 | 103% | 95% | 103% |  | 107% | 114% | 95.6% | 90.9% | 109% | 96.9% | 90.2% | 106% | 99.5% | 93.7 | 106% | 90.5%
7 | O=C1Nc2cc(Cl)ccc2/C1=C/c1ccc(N2CCOCC2)s1 | 112% | 97.3% | 101% | 86.6 | 96.7% | 92.5% | 104% |  | 114% | 91.4% | 104% | 85.9% | -3.94% (active) | 114% | 100% | 99.8% | 92.8% | 105 | 87.1% | 106%
8 | O=C(NNC(=S)Nc1ccccc1)c1ccccn1 | 22.8% | 57.2% | 67.5% | 52.2 | 20.4% | 34.4% | 13.8% |  | 46% | 85.6% | 43.7% | 19.8% | 50.2% | 16.4% | 5.93% (active) | 18.8% | 13.8% |  |  | 25.9%
9 | N#CC1=C(N)n2nc(-c3ccncc3)nc2NC1c1cccc2ccccc12 (stereo not given) | 90.4% | 97.8% | 67.6% | 92.8 | 86.7% | 76% |  | 72.4% | 106% | 96.3% | 96.6% | 58.1% | 103% | 95.2% | 69% | 87.7% | 86.4% | 71.7 | 89.8% | 79%
10 | CCCCCCCCCCCCOB(OCCCCCCCCCCCC)OCCCCCCCCCCCC | 105% | 105% | 118% | 106 | 94.4% | 98.5% | 102% |  | 108% | 108% | 95.8% | 91.8% | 101% | 109% | 104% | 95.3% | 95.2% |  | 112% | 89.7%
11 | O=c1oc2cc(OS(=O)(=O)c3ccccc3)c(Cl)cc2c2c1CCCCCC2 | 84.6% | 67.7% | 83.1% | 93.3 | 87.5% | 73.9% | 77.9% | 70.3% | 91.2% | 106% | 87.2% | 71.5% | 111% | 88.2% |  | 81% | 77.4% |  | 86.1% | 
12 | COc1ccc(/C=C/C(=O)c2ccc(NC(=O)CN3CCN(c4cc5c(cc4F)c(=O)c(C(=O)O)cn5C4CC4)CC3)cc2)cc1 | 108% | 114% | 89.2% | 94.7 | 98.6% | 92.4% | 94% |  | 106% | 117% | 95.9% | 90.5% | 106% | 114% | 93% | 102% | 101% |  | 112% | 
13 | Cc1ccc(C2=NN(c3ccc(S(=O)(=O)NC(=O)NCc4ccccc4)cc3)C(c3ccc(N(C)C)cc3)C2)c(C)c1 (stereo not given) | 32.6% | 43% | 65.1% | 54.8 | 22.6% | 32.7% | 12.2% |  | 26.6% | 40.9% | 46.5% | 38.3% | 66.5% | 44.7% | 47.7% | 42% | 23.1% |  | 51% | 36.3%
14 | NC(=O)NNC(=O)c1ccccc1 | 97.6% | 113% | 85.9% | 111 | 97.7% | 96.5% | 104% |  | 117% | 128% | 114% | 89.8% | 103% | 109% | 92.5% | 105% | 102% | 96.3 | 124% | 96.5%
15 | CC(Br)C(Br)c1cc2c(cc1Br)OCO2 (stereo not given) | 101% | 96% | 78.2% | 111 | 93.1% | 79.2% | 104% |  | 105% | 91.4% | 110% | 90.7% | 96.6% | 93.2% | 84% | 99.6% | 94.7% | 93.8 | 99.3% | 96.2%
16 | COc1ccc(NC(=O)CSc2nc3ccccc3c(=O)n2Cc2cc(OC)c(OC)c(OC)c2)cc1 | 89.5% | 110% | 66.3% | 95.8 | 97.7% | 85.1% | 87.5% |  | 94% | 93% | 79.6% | 73.5% | 96.5% | 80.6% | 95.6% | 90.1% | 68.8% |  | 87.1% | 94.5%
17 | CCNC(=O)CCCCC(=O)c1c(C)[nH]c(/C=C2\N=C(c3ccc[nH]3)C=C2OC)c1C | -39.8% (active) | -100% (active) | -12.6% (active) | 54.5 | 1.75% (active) | -42.2% (active) | 48% |  | 51.9% | 40.8% | 23.3% | -100% (active) | -61.6% (active) | -3.69% (active) | -29.9% (active) | 42.2% | 79.8% |  | 95.8% | -56.9% (active)
18 | CCN1C(=O)/C(=c2\sc3n(c2=O)C2C(NN=3)N(CC)C(=S)N2CC)c2ccccc21 (stereo not given) | 100% | 111% | 84.6% | 97.2 | 97.3% | 94% | 103% |  | 108% | 102% | 99.4% | 81.2% | 133% | 100% | 76% |  | 103% | 96.9 | 91.5% | 98.4%
19 | CC(C)C[C@H](NC(=O)[C@H](Cc1ccccc1)n1ccc(N2CCCCC2)cc1=O)B(O)O | 28.3% | 0.204% (active) | 4.25% (active) | 29.2 | 18.1% | 27.7% | -25.2% (active) | -12.5% (active) | 28.6% | 2.84% (active) | 26.7% | -37.2% (active) | 16.9% | 16.1% |  | 1.97% (active) | -2.84% (active) |  | -24.6% (active) | 
